# Reference: the supplement of paper PMC8728848
# About 410 targets per protein were measured; listed, in parts, are those with the strongest signals and a random draw of the rest.
# B1: PX9937D-bvu-500-26-500 (Bacteroides vulgatus) (protein)
# chain: DPVSDITDLNYWKTPEQFDSFVFGLHSRFRSHSWNMFLLGEARSDVFGGIPFGGEATQGMERFPYNTLNAENPGISGFGDLYQNINQMNLFISRTLHTDVLTESARNYYLGQVYGLRAYYMYQLYRSWGDVVFTEEPSLGFEVGKLAKAATPAAEIFEQVKKDIESSLSYFGSDYTIKEKKSLWSKAATLMLKADVYLWSAHRDGGEGDARTAKNALVDIQNNISRSNLDLMDTYQGVFAYDNKGNKEIIFTIHNELFEYNLWNGNNDLFPQADYLGKFYNADGTLINTSVENNFGIMRLMVKLENFKKFLPGDTRRDVTLKDVYNKVENGKLELVGVYPHKYWGVMNGSTRVRCDDYPIYRYSDLLLMLAEAKVLLGEDPATEINRVRRRAFGDAYDASTVGFPNQEVDKRPADAVLQERLFEFMLEGKRWYDLRRFGDSYVLDYTPAEPARLLWPINQGALTNNPLLKQTVGY
# What was measured:
# Assay in all cases: glycan array binding signal (z-score within array); higher = stronger binding
# Conditions in all cases: glycan notation: IUPAC condensed, linker removed
# GalNAc(b1-3)GlcNAc = target: GalNAc(b1-3)GlcNAc
# Outline: (§1)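 Negative Z-scores can be read as non-binding. The Z-score is calculated within each array and then averaged across arrays of one protein sequence at different concentrations or buffers and across linkers. Arrays, 3228 in all, were curated from the Consortium for Functional Glycomics database and kept only where the protein sequence was available.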
# [1] = target: Glc(a1-6)Glc(a1-6)Glc(a1-6)Glc
# Outline: as §1
# [2] = target: GlcNAc(a1-4)Gal(b1-3)GlcNAc
# Outline: as §1
# [3] = target: GlcNAc(b1-2)Man(a1-3)[GlcNAc(b1-2)Man(a1-6)]Man(b1-4)GlcNAc(b1-4)[Fuc(a1-6)]GlcNAc
# Outline: as §1
# [4] = target: GlcNAc(b1-3)Gal(b1-4)GlcNAc(b1-3)Gal(b1-4)GlcNAc(b1-3)Gal(b1-4)GlcNAc(b1-3)Gal(b1-4)GlcNAc(b1-2)Man(a1-3)[GlcNAc(b1-3)Gal(b1-4)GlcNAc(b1-3)Gal(b1-4)GlcNAc(b1-3)Gal(b1-4)GlcNAc(b1-3)Gal(b1-4)GlcNAc(b1-2)Man(a1-6)]Man(b1-4)GlcNAc(b1-4)[Fuc(a1-6)]GlcNAc
# Outline: as §1
# [5] = target: GlcNAc(b1-4)GlcNAc(b1-4)GlcNAc
# Outline: as §1
# [6] = target: GlcNAc(b1-4)GlcNAc(b1-4)GlcNAc(b1-4)GlcNAc(b1-4)GlcNAc
# Outline: as §1
# [7] = target: GlcNAc(b1-6)Gal(b1-4)GlcNAc
# Outline: as §1
# GlcNAc(b1-6)GalNAc = target: GlcNAc(b1-6)GalNAc
# Outline: as §1
# [8] = target: Neu5Ac(a2-3)Gal(b1-3)GalNAc
# Outline: as §1
# [9] = target: Neu5Ac(a2-3)Gal(b1-3)GalNAc(b1-4)[Neu5Ac(a2-3)]Gal(b1-4)Glc
# Outline: as §1
# [10] = target: Neu5Ac(a2-3)Gal(b1-4)GlcNAc(b1-2)Man
# Outline: as §1
# [11] = target: Neu5Ac(a2-3)Gal(b1-4)GlcNAc(b1-2)Man(a1-3)[Neu5Ac(a2-3)Gal(b1-4)GlcNAc(b1-2)Man(a1-6)]Man(b1-4)GlcNAc(b1-4)[Fuc(a1-6)]GlcNAc
# Outline: as §1
# [12] = target: Neu5Ac(a2-3)Gal(b1-4)GlcNAc(b1-2)[Neu5Ac(a2-3)Gal(b1-4)GlcNAc(b1-4)]Man(a1-3)[GlcNAc(b1-4)][Neu5Ac(a2-3)Gal(b1-4)GlcNAc(b1-2)[Neu5Ac(a2-3)Gal(b1-4)GlcNAc(b1-6)]Man(a1-6)]Man(b1-4)GlcNAc(b1-4)GlcNAc
# Outline: as §1
# [13] = target: Neu5Ac(a2-3)Gal(b1-4)GlcNAc(b1-3)Gal(b1-4)GlcNAc(b1-2)Man(a1-3)[Neu5Ac(a2-3)Gal(b1-4)GlcNAc(b1-3)Gal(b1-4)GlcNAc(b1-2)Man(a1-6)]Man(b1-4)GlcNAc(b1-4)GlcNAc
# Outline: as §1
# [14] = target: Neu5Ac(a2-3)Gal(b1-4)[Fuc(a1-3)]GlcNAc(b1-2)Man
# Outline: as §1
# [15] = target: Neu5Ac(a2-3)Gal6S(b1-4)GlcNAc
# Outline: as §1
# [16] = target: Neu5Ac(a2-6)Gal(b1-4)GlcNAc(b1-2)Man(a1-3)[GlcNAc(b1-2)Man(a1-6)]Man(b1-4)GlcNAc(b1-4)GlcNAc
# Outline: as §1
# [17] = target: Neu5Ac(a2-6)Gal(b1-4)GlcNAc(b1-3)Gal(b1-4)GlcNAc(b1-2)Man(a1-3)[Neu5Ac(a2-6)Gal(b1-4)GlcNAc(b1-3)Gal(b1-4)GlcNAc(b1-2)Man(a1-6)]GalNAc
# Outline: as §1
# [18] = target: Neu5Ac(a2-6)Gal(b1-4)GlcNAc(b1-3)Gal(b1-4)GlcNAc(b1-3)GalNAc
# Outline: as §1
# [19] = target: Neu5Ac(a2-6)Gal(b1-4)GlcNAc(b1-3)Gal(b1-4)GlcNAc(b1-6)[Gal(b1-3)]GalNAc
# Outline: as §1
# [20] = target: Neu5Ac(a2-6)Gal(b1-4)GlcNAc(b1-3)Gal(b1-4)[Fuc(a1-3)]GlcNAc(b1-3)Gal(b1-4)[Fuc(a1-3)]GlcNAc
# Outline: as §1
# [21] = target: Neu5Ac(a2-6)GlcNAc(b1-4)GlcNAc(b1-4)GlcNAc
# Outline: as §1
# [22] = target: Neu5Ac(a2-8)Neu5Ac(a2-3)Gal(b1-4)GlcNAc
# Outline: as §1
# [23] = target: Neu5Ac(a2-8)Neu5Ac(a2-3)[Gal(b1-3)GalNAc(b1-4)]Gal(b1-4)Glc
# Outline: as §1
# [24] = target: Neu5Ac(a2-8)Neu5Gc(a2-3)Gal(b1-4)GlcNAc
# Outline: as §1
# [25] = target: Neu5Ac9Ac(a2-3)Gal(b1-3)GlcNAc
# Outline: as §1
# [26] = target: Neu5Gc(a2-8)Neu5Gc(a2-3)Gal(b1-4)GlcNAc(b1-3)Gal(b1-4)GlcNAc
# Outline: as §1
binder,measurement,setting,value
B1,glycan array binding signal (z-score),GalNAc(b1-3)GlcNAc,-0.418
same,glycan array binding signal (z-score),[1],-0.405
same,glycan array binding signal (z-score),[2],-0.056
same,glycan array binding signal (z-score),[3],-0.178
same,glycan array binding signal (z-score),[4],-0.298
same,glycan array binding signal (z-score),[5],-0.41
same,glycan array binding signal (z-score),[6],-0.558
same,glycan array binding signal (z-score),[7],0.08
same,glycan array binding signal (z-score),GlcNAc(b1-6)GalNAc,0.455
same,glycan array binding signal (z-score),[8],-0.219
same,glycan array binding signal (z-score),[9],-0.308
same,glycan array binding signal (z-score),[10],-0.574
same,glycan array binding signal (z-score),[11],-0.13
same,glycan array binding signal (z-score),[12],-0.306
same,glycan array binding signal (z-score),[13],0.163
same,glycan array binding signal (z-score),[14],0.114
same,glycan array binding signal (z-score),[15],-0.307
same,glycan array binding signal (z-score),[16],-0.121
same,glycan array binding signal (z-score),[17],4.23
same,glycan array binding signal (z-score),[18],-0.414
same,glycan array binding signal (z-score),[19],0.256
same,glycan array binding signal (z-score),[20],0.021
same,glycan array binding signal (z-score),[21],0.037
same,glycan array binding signal (z-score),[22],-0.636
same,glycan array binding signal (z-score),[23],-0.284
same,glycan array binding signal (z-score),[24],10.6
same,glycan array binding signal (z-score),[25],-0.36
same,glycan array binding signal (z-score),[26],-0.056
